# Assay outcomes from PubChem BioAssay.
# Hits are enriched below; roughly 2.3% of the tested compounds scored in any of these assays.
# Pol eta inh = blocks human DNA polymerase eta activity; Q9Y253; recombinant Pol eta, fluorescent DNA replication assay; Potency, µM (titrated, usually from 114 µM), actives largely listed as inhibitors; 1.2% of 390,000 active; AID 588591
#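 Pol eta at 10 nM preincubated with compounds 15 min at room temperature; reaction started with fluorescent substrate (50 nM final) and read kinetically at 0 and 10 min.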
# WRN helicase inh = blocks human WRN helicase | WRN helicase unwinding, fluorescent forked duplex, kinetic | Potency, µM (top dose mostly 114 µM), usual class: inhibitors | 0.46% of 360,000 active | Q14191; also: nearly all actives have a fitted effect of over 55% in size
#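 Fluorescence dequenching readout, ex 525 nm/em 598 nm, kinetic mode: forked duplex DNA (100 nM final) with adjacent fluorophore and quencher unwound by WRN (20 nM final) with 2 mM ATP. Compound preincubation 15 min, room temperature.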
# POLK inh = blocks human DNA polymerase kappa activity | Q9UBT6 | purified Pol kappa, fluorescent DNA synthesis assay, 10 min | Potency, µM (series often up to 107 µM), hits mostly inhibitors | 0.53% of 400,000 active
#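 10 nM Pol kappa preincubated 15 min at room temperature with compounds, then reaction started with substrate at 50 nM final. Fluorescence read kinetically at 0 and 10 min; buffer-only wells served as negative control.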
# POLI inh = blocks human DNA polymerase iota activity; 1% of 390,000 active; Pol iota fluorescent replication assay, 10 min; Q9UNA4; AID 588590; Potency, µM (series often up to 115 µM), most hits filed as inhibitors
#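 Pol iota at 10 nM preincubated 15 min with compounds at room temperature; reaction started with fluorescent substrate, 50 nM final. Fluorescence read kinetically at 0 and 10 min; buffer-only wells as negative control.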
# POLB inh = DNA polymerase beta (human) inhibition. Pol beta primer extension/strand displacement, fluorescence kinetic. Potency, µM (titrated, usually from 114 µM), usual class: inhibitors. P06746. AID 485314. 1.3% of 340,000 active
#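 Homogeneous kinetic assay of primer extension and strand displacement by 10 nM Pol beta, preincubated 15 min at room temperature with compound before 50 nM substrate (final) was added. Read at 0 and 10 min; four-parameter Hill fit.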
# A number is an active result; - = inactive; ? = inconclusive; . = no result given; [ ] = another dose, or the depositor's remark. Calls follow the shape of the dose curve; as a rule, active = well fitted curve in the direction sought with a large enough effect; inconclusive = small, poorly fitted or top-dose-only effect, or another doubt; inactive = no such curve, though single readings can be large; an effect the other way counts as inactive or inconclusive.
SMILES,Pol eta inh,WRN helicase inh,POLK inh,POLI inh,POLB inh
CC(C)=CCC/C(C)=C/COc1c2ccoc2cc2oc(=O)ccc12,.,.,-,-,.
Cc1cc(C)c2c(=N)c3ccccc3n(CCCCCCCCn3c4ccccc4c(=N)c4c(C)cc(C)nc43)c2n1,?,50µM,-,?,.
CC(=O)NCCn1c(SCC(=O)NCCC(C)C)nc2ccccc2c1=O,-,-,22µM,-,-
C=CCCN(C(C)C(=O)OC)S(=O)(=O)c1ccccc1Br (stereo unspecified),.,.,-,-,.
O=C1c2ccc(O)c(O)c2C(=O)c2c(O)ccc(O)c21,.,.,2.8µM,.,.
Cc1cc(C)nc(Nc2nc3ccccc3o2)n1,-,-,-,-,-
Cc1nn2c(=O)cc(COc3ccc(/C=C(\C#N)C(=O)Nc4ccccc4C)cc3)nc2s1,-,.,?,20µM,?
O=C(O)CCC/C=C\C[C@@H]1[C@@H](CC[C@@H](O)CCc2ccccc2)[C@H](O)C[C@@H]1O,.,.,-[12 µM],.,.
COc1ccc(-c2nc(SCC(=O)c3ccc(OC)c(Br)c3)n[nH]2)cc1,-,.,-,-,-
CCC1(C)NC(=O)N(CC(=O)Nc2sc3c(c2C(N)=O)CCC3)C1=O (stereo unspecified),79µM,?,?,?,20µM
CCOc1ccc(/C=C2\SC(=S)N(C(C(=O)O)c3ccccc3)C2=O)cc1OC (stereo unspecified),79.4µM,-[11.6 µM],-,?,-
C=CCNc1nc(C(=O)OCC(=O)Nc2ccc(S(N)(=O)=O)cc2)cs1,56µM,-,-,28µM,.
Cc1ccc(N(CC(=O)N2CC(=O)Nc3ccccc32)S(=O)(=O)c2ccc3c(c2)OCCO3)cc1,-,-[11.6 µM],-,79µM,-
Cc1ccnc2cc(Cl)cc(Cl)c12,.,.,-,-,.
CC(C)C(=O)Nc1cccc(N2CCN(CCCN3C(=O)C4CCCCN4C3=O)CC2)c1 (stereo unspecified),-,-,-,13µM,.
COC/C=C/C1=CC2=CC(=O)C(C)(OC(=O)c3cnc4ccccc4n3)C(=O)C2=CN1CC(C)C (stereo unspecified),25µM,-,?,?,.
Cc1cc(C)c2c(n1)NCCC2,.,.,-,-,.
O=C1C(Nc2ccc(O)cc2)=C/C(=N/S(=O)(=O)c2cccs2)c2ccccc21,?,-,-,6.3µM,-
O=C(COc1ccccc1C(=O)Nc1cccc([N+](=O)[O-])c1)Nc1ccc(Br)cc1,.,.,-,-,.
Cc1cc(/C=C2\C(=N)N3N=C(CC(=O)N4CCOCC4)SC3=NC2=O)c(C)n1-c1ccccc1,?,-,-,?,?
CCOC(=O)c1cccc(NC(=O)N2CC(CC)Sc3ccccc32)c1 (stereo unspecified),-,.,-,-,-
CCS(=O)(=O)C1=NN2C(=N)/C(=C\c3ccc(OC(=O)c4ccco4)c(OC)c3)C(=O)N=C2S1,79.4µM,-,-,?,-
CCN(CC)CCNC(=O)c1cc2c(-c3cccc(OC)c3)nn(C)c2s1,-,-,-,?,71µM
CNC(CC(=O)c1ccc([N+](=O)[O-])cc1)C(Cl)(Cl)Cl (stereo unspecified),-,45µM,-,-,-
CCCCn1cc(S(=O)(=O)c2ccc(CC)cc2)c(=O)c2cc(F)c(N3CCCC(C)C3)cc21 (stereo unspecified),-,.,-,-,-
SMILES,Pol eta inh,WRN helicase inh,POLK inh,POLI inh,POLB inh
CC(=O)Nc1cc(C(=O)NCc2ccc(F)cc2)ccc1Sc1ccc(C)cc1,-,.,-,-,-
CCOC(=O)c1c(C)oc2nc(C)nc(Nc3cc(C)ccc3OC)c12,-,.,-,-,-
COc1ccc(C(CC(=O)N2CCOCC2)c2c(OC)cc(OC)c3ccc(=O)oc23)cc1 (stereo unspecified),?,-[11.6 µM],?,?,?
CCOc1ccc(S(=O)(=O)N(CC(=O)N/N=C/c2ccc(-c3ccc([N+](=O)[O-])cc3)o2)c2ccccc2)cc1,3.2µM,-,?,?,7.1µM
S=c1[nH]nc(-c2ccco2)n1/N=C/C=C/c1ccccc1,-,-,-,-,-
COc1cccc(CNC(=O)COCc2cc(-c3ccc4c(c3)OCO4)on2)c1,-,.,-,-,-
Cc1[nH]n(C(N)=S)c(=O)c1N=Nc1ccc([N+](=O)[O-])cc1Cl,-,-,-,40µM,-
O=c1c(-c2ccccc2)coc2cc(O)cc(O)c12,.,.,1.8µM,.,.
